Experimental data as given in PubChem BioAssay AID485317 (Broad Institute, 2010).
Hit rate of the full screen: of about 290,000 compounds, about 11,000 (3.8%) were called active.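 How the source made its calls: active means mean replicate inhibition above about 79%, with every replicate also reaching it (limit read from the data); inconclusive means only one of the two criteria met; inactive means mean below limit and not every replicate reaching it.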 The entries come from a sample that favours actives as a whole.

Each compound was assayed against FAD-linked sulfhydryl oxidase ALR (Homo sapiens) (UniProt P55789) (assay: ALR-catalysed DTT oxidation blockers – biochemical, H2O2 detection, HRP-luminol luminescence, single point, primary screen (AID 485317)). Conditions: purified ALR, active compounds read high, concentration not given here.
Sequence of FAD-linked sulfhydryl oxidase ALR (Homo sapiens) (P55789 whole entry, looked up): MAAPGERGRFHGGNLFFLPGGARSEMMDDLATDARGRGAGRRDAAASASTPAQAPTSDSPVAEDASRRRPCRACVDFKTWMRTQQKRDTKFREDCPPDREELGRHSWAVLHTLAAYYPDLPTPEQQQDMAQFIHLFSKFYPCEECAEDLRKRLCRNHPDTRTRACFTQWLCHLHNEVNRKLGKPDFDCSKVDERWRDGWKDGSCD

inhibition, active:
CCCn1c(=S)[nH]c2ccc(C(F)(F)F)cc21 96.9%
O=c1cc(O)nc(SCc2ccccc2Cl)[nH]1 100%
O=C(CCc1ccccc1F)N1CCN(c2ccccc2)CC1 88%
CCOc1ccc(Br)cc1CSC(=N)N 98.3%
COc1cc(/C=C(\C#N)c2nc3ccccc3[nH]2)ccc1O 99%
CCCC(O)(c1ccc(OC)cc1)C(CN(C)C)c1ccccc1 (centres undefined) 98.6%
O=C(O)c1cccc(S(=O)(=O)Nc2ccc(O)cc2Sc2nc3ccccc3s2)c1 98.9%
COc1cc(/C=C2/C(=O)NN(c3cccc(Cl)c3)C2=O)cc(Br)c1O 98.2%
CCS(=O)(=O)N1Cc2ccccc2CC1C(=O)Nc1nc2ccc(F)cc2s1 (centres undefined) 97.9%
C=CCn1c(SCc2ccc(C(=O)NCCO)cc2)nc2ccccc2c1=O 98.7%
Cc1ccc(NNC(=O)c2c(F)cccc2Cl)cc1Cl 98.7%
O=C(/C=C/Sc1ncn[nH]1)c1ccc(Cl)cc1 98.6%
Cc1nc(-c2ccc([N+](=O)[O-])cc2)c(-c2ccccc2)o1 97.6%
Cc1ccc(Cc2cnc(N)s2)o1 99.1%
CC(C)Cn1c(CCC(=O)O)ccc1-c1cccs1 98.9%
Cc1ccc(NC2CCCN(C(=O)CCc3cn[nH]c3)C2)cc1C (centres undefined) 98.7%
Cc1ccc(O)c(CNc2nc3ccccc3n2C)c1 90.7%
COc1cccc(NC(=O)CSc2nccn(-c3ccc4c(c3)OCCO4)c2=O)c1 98.6%

inhibition, inactive:
CN(CCc1ccccc1)C(=O)c1cccc(NC(=O)Cc2ccc([N+](=O)[O-])cc2)c1 1%
CN1C(=O)/C(=C\c2ccc(-c3ccccc3)o2)SC1=S -6.32%
CC(C)(C)Nc1c(N)c(=O)oc2ccccc12 72.1%
COc1ccc(C)cc1NC(=O)CSc1nc(SC)ns1 -1.75%
CCN(CC(=O)Nc1cc(Cl)ccc1C)C(=O)Cn1c(=O)cnc2ccccc21 0.937%
Cc1ccc(CC(=O)N(C)CC(=O)N(CC(C)C)c2c(N)n(CC(C)C)c(=O)[nH]c2=O)cc1C -5.01%
C=CCSc1nnc2c(n1)-c1cccc3cccc-2c13 9.81%
O=C1COc2ccc(C(=O)COC(=O)c3ccccc3Cl)cc2N1 -5.15%
CN(c1ccccc1)c1ccc(/C=c2\s/c(=C(/C#N)C(=O)C(C)(C)C)n(Cc3ccco3)c2=O)cc1 -25.2%
CN1CCN(C(=O)/C(=C\c2cccs2)NC(=O)c2cccs2)CC1 9.55%
Cc1cccc(N=C2NC(=O)/C(=C/c3cn(C)c4ccccc34)S2)c1 -1.56%
CCOC(=O)c1ccc(NC2Nc3cc(C)nn3S2)cc1 (centres undefined) -10.5%
O=C1CCCCN1CCCC(=O)N1CCCC(Nc2ccc(F)cc2)C1 (centres undefined) 17.9%
Cc1cccc(NC(=O)COC(=O)CCc2ccccc2)c1C -8.62%
CCOC(=O)Cc1csc(NC(=O)COc2ccc3c(C)cc(=O)oc3c2)n1 -3.23%
CCN(CC(=O)Nc1c(F)cccc1F)C(=O)C1CCC1 -1.96%
S=C(NCCc1ccccc1)NCc1ccccc1Cl 5.1%
COc1ccc(C2(C)ON(c3ccccc3C(F)(F)F)C2=O)cc1 (centres undefined) 1.44%
CC(OC(=O)c1ccc(Cl)cc1O)C(=O)NCCC1=CCCCC1 (centres undefined) -2.95%
CN1CCN(C(=O)c2ccc(-c3ccc(Br)cc3)o2)CC1 6.66%
COc1ccc(NC(=O)Nc2ccc3c(c2)C(=O)N([C@H](C)CO)C[C@H](C)[C@@H](CN(C)C(=O)Nc2ccc4c(c2)OCO4)O3)cc1 -7.46%
O=C(COC(=O)c1cc(S(=O)(=O)N2CCOCC2)ccc1F)NC1CC1 -8.45%
CCCC(=O)N(CCc1ccccc1)Cc1nc2ccccc2c(=O)[nH]1 -7.51%
O=C(NCCCN1CCOCC1)c1ccccc1NS(=O)(=O)c1ccc(F)cc1 -11.8%
Cn1cccc1C(=O)OCC(=O)NCCc1ccccc1 5.56%
COC(=O)c1ccc(-c2c(-c3ccccc3)ncc3cc(OC)c(OC)cc23)cc1 1.43%
OCC[C@H]1C[C@@H](O)[C@H](O)[C@@]2(OCCc3ccccc32)O1 -5.81%
Cc1ccc(Cl)c(OCC(=O)N(C)CC(=O)Nc2ccc(N3CCOCC3)cc2)c1 52.9%
O=C(Nc1ccc(S(=O)(=O)N2CCCCC2)cc1)C1CCN(C(=O)c2ccc(F)cc2)CC1 -0.325%
O=S(=O)(ON(c1ccccc1)S(=O)(=O)c1ccccc1)c1ccccc1 -14.1%
COc1cccc(C2SCC(=O)N2c2cccc(C)c2)c1OC (centres undefined) -42.2%
COc1cc(N)c(Cl)cc1C(=O)OCC(=O)c1ccc2c(c1)NC(=O)CO2 1.9%
CCc1noc(C)c1C(=O)Oc1ccc(N(C)S(=O)(=O)c2ccc(C)c(C)c2)cc1 22.1%
Cc1cccc(C(C)C)c1NC(=O)COC(=O)C1CC(=O)N(Cc2ccccc2)C1 (centres undefined) -1.43%
O=C(CNC(=O)Cc1ccccc1)N=Nc1c(O)[nH]c2ccc(Br)cc12 10.6%
CC(=O)CCC(=O)c1ccc2ccccc2c1 -2.18%
CC1CCCCC1NC(=O)COc1ccc(C#N)cc1 (centres undefined) 0.208%
COc1cccc(C2=CC(=O)C[C@H](c3ccc(OC)c(OC)c3)C2)c1 -2.35%
CN(/N=C/c1ccccc1)C(=S)c1ccccc1 12.2%
Cc1ccc2nc(/C(C#N)=C\c3ccc(OC(=O)c4cccs4)cc3)[nH]c2c1 -13.7%
O=C(CCC(=O)c1ccccc1)NCc1cccc(C(F)(F)F)c1 -5.12%
COc1cc(N2C(=O)CSC2=S)cc(OC)c1OC 3.65%
Cc1ccc(C)c(OCCC(=O)Nc2cccc(S(=O)(=O)N3CCCC3)c2)c1 -0.0535%
O=C(CNC(=O)c1ccco1)NNC(=O)c1ccc(Br)cc1 -12.3%
COc1ccc(C(=O)Nc2cc(S(=O)(=O)N3CCCC3)ccc2Cl)cc1 0.959%
O=C(CSc1nc2ccccc2c(=O)n1CCCO)NC1CC1 0.869%
COc1ccc(C)cc1NC(=O)CSc1cccc[n+]1[O-] -22.2%
Cc1ccc(N2C(=O)SC(N(CC(=O)O)c3ccc(C)cc3)C2=O)cc1 (centres undefined) 0.583%
O=C(C[C@H]1C/C=C\C[C@@H](NC(=O)OCC2c3ccccc3-c3ccccc32)C(=O)O[C@@H](c2ccccc2)CNC1=O)N[C@H](CO)Cc1ccccc1 0.728%
CC1CCCN(C(=O)c2cc(-c3ccco3)nc3ccccc23)C1 (centres undefined) 6.96%
CCn1nc(C(=O)Nc2ccc(N3CCOCC3)cc2)c2ccccc2c1=O -11.2%
CCCCNC(=S)NNC(=O)c1cc(C)on1 55.3%
CCOc1cc(/C=C(\C#N)c2nc(-c3cccs3)c(NC(C)=O)s2)ccc1O -22.4%
COc1ccc(C(c2nnnn2Cc2cccs2)N2CCN(c3ccccc3)CC2)cc1OC (centres undefined) 8.5%
CCOC(=O)N1CCN(CC(=O)c2c(C)[nH]c3ccccc23)CC1 -13%
CC(=O)C12CC(C)=C(C)CC1CC1C3CCC4=CC(=O)CCC4(C)C3CCC12C (centres undefined) -1.17%
CC(Sc1nncn1C)C(=O)NCCC1=CCCCC1 (centres undefined) -2.34%
COc1ccccc1C(=O)COC(=O)COc1ccc(C#N)cc1 10.4%
O=[N+]([O-])c1ccc(O)c(/C=N/Nc2ccccc2[N+](=O)[O-])c1 -10.4%
NC(=O)c1ccccc1NC(=O)c1ccccc1F 0.399%
COc1ccccc1NC(=O)COC(=O)CNC(=O)C1CCCCC1 -0.565%
COc1ccc2nc3n(c(=O)c2c1)-c1cc(C)ccc1C(=O)NC3Cc1ccc(O)cc1 (centres undefined) -1.57%
CCC1CCC/C1=N\NC(=O)c1ccc(Cl)cc1 (centres undefined) -14.7%
COc1ccc(-c2cc3ncccc3cn2)cc1 23.1%
Cc1ccc(S(=O)(=O)N2CCN(C(=O)c3cccs3)CC2)cc1 -6.58%
Cc1ccc(-c2nn(-c3cccc(F)c3)cc2CNCCc2ccncc2)o1 -14.7%
CCN(CC(=O)NC(C)C)C(=O)c1cc(S(=O)(=O)N2CCCCC2)ccc1N1CCCCC1 -1.75%
CC1O[C@H](OC2C(COC3OC(CO)C(O)[C@H](O)C3O)OC(OC3CC[C@]4(C)C(CC[C@@]5(C)[C@@H]4C=C[C@]46OC[C@@]7(CCC(C)(C)C[C@H]74)C(O)C[C@@]56C)C3(C)C)C(O)C2O)C(O)C(O)C1O (some centres undefined) -3.57%
Cc1sc2ncnc(N3CCC(C(=O)Nc4nc5ccc(Cl)cc5s4)CC3)c2c1C -1.15%
O=C(CSc1nc2[nH]ncc2c(=O)[nH]1)Nc1ccc(F)cc1 -2.71%
CCn1c(Cc2ccccc2)nnc1SCC(=O)Nc1ccccc1 -28.7%
